ChEMBL document CHEMBL1961873, “Compounds: GSK PKIS; Assays: Nanosyn kinase panel” (2012)

Legend:
[1] = target: T1, 3-phosphoinositide-dependent protein kinase 1 (Homo sapiens) (UniProt O15530); conditions: at 0.1 µM;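 further: values are mean inhibition of PDK1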
T1 sequence (whole entry): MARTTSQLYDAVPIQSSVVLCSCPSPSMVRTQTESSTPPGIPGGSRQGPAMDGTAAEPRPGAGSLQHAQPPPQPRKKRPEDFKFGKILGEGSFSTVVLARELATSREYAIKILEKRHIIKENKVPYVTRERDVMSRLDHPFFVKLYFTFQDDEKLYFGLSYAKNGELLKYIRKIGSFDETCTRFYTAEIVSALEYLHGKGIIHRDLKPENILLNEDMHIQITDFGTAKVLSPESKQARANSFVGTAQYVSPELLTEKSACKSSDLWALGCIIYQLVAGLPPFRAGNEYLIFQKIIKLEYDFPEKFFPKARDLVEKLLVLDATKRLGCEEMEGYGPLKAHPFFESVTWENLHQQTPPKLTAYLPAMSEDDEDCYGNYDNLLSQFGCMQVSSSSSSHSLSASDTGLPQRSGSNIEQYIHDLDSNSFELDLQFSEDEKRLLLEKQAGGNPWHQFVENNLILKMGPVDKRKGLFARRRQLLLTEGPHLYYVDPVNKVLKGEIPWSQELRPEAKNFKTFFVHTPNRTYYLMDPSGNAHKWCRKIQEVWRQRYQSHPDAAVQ

[2] = target: cAMP-dependent protein kinase catalytic subunit alpha (Homo sapiens) (UniProt P17612); conditions: at 0.1 µM
[3] = target: cAMP-dependent protein kinase catalytic subunit alpha (Homo sapiens) (UniProt P17612); conditions: at 1 µM
[4] = target: Protein kinase C alpha type (Homo sapiens) (UniProt P17252); conditions: at 0.1 µM
[5] = target: Protein kinase C alpha type (Homo sapiens) (UniProt P17252); conditions: at 1 µM
[6] = target: Protein kinase C beta type (Homo sapiens) (UniProt P05771); conditions: at 0.1 µM
[7] = target: Protein kinase C beta type (Homo sapiens) (UniProt P05771); conditions: at 1 µM
[8] = target: Protein kinase C eta type (Homo sapiens) (UniProt P24723); conditions: at 0.1 µM
[9] = target: Protein kinase C eta type (Homo sapiens) (UniProt P24723); conditions: at 1 µM
[10] = target: Protein kinase C gamma type (Homo sapiens) (UniProt P05129); conditions: at 0.1 µM;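 further: values are mean percent inhibition of PKC gamma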

Sequence of Protein kinase C beta type (Homo sapiens) (P05771 2-671 limits assumed): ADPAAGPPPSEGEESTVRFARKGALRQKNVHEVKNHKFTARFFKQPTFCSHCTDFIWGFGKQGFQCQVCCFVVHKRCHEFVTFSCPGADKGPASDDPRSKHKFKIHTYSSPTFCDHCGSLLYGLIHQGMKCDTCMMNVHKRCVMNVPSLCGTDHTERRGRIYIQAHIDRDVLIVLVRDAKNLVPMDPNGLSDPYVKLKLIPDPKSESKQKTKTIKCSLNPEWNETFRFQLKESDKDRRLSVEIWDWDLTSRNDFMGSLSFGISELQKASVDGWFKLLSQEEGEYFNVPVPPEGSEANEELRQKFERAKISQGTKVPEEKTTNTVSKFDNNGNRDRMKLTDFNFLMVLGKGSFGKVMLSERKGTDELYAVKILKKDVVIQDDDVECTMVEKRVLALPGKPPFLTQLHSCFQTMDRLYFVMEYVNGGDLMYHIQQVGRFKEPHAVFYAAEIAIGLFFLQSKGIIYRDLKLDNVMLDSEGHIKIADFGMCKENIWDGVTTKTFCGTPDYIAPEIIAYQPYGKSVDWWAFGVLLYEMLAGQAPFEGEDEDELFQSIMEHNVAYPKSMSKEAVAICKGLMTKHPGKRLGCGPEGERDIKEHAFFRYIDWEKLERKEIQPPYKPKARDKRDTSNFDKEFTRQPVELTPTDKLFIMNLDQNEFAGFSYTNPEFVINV
Sequence of Protein kinase C eta type (Homo sapiens) (P24723 whole entry): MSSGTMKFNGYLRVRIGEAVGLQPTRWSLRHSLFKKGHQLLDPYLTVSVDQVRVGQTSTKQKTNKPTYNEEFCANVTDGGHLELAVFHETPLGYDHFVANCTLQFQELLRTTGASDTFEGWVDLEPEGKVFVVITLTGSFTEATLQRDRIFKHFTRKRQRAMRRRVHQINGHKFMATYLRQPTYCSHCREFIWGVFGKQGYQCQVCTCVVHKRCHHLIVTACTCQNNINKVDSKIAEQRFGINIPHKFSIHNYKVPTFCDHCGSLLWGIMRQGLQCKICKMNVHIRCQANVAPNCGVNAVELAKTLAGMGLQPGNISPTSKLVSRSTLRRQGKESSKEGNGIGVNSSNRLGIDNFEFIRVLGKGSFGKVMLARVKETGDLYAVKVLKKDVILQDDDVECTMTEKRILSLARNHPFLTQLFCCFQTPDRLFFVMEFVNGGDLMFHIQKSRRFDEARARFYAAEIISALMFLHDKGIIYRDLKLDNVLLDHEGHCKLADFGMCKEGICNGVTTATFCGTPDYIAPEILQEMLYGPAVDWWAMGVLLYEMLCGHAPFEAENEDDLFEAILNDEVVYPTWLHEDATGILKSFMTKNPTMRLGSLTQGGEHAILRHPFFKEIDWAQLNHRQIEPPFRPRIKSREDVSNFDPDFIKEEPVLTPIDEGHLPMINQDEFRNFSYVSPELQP

Row | SMILES | inhibition [1] [%] | inhibition [2] [%] | inhibition [3] [%] | inhibition [4] [%] | inhibition [5] [%] | inhibition [6] [%] | inhibition [7] [%] | inhibition [8] [%] | inhibition [9] [%] | inhibition [10] [%]
1 | CNC(=O)c1cc(-c2ccc(F)cc2)cc(-c2ccc(S(=O)(=O)N3CCCC3)cc2)c1N | 1.46 | 0.9 | 0.32 | 0.46 | 1.02 | -0.39 | 0.24 | 3.68 | 1.41 | 2.34
2 | CN1CCC(n2cnc(-c3ccc(F)cc3)c2-c2ccnc(Nc3ccccc3)n2)CC1 | 3.8 | 2.92 | 16.7 | 19.4 | 65.2 | 16.1 | 51 | 2.14 | 2.72 | 5.68
3 | CCCN(CCS(C)(=O)=O)Cc1ccc(-c2ccc3ncnc(Nc4ccc(OCc5cccc(F)c5)c(Cl)c4)c3c2)o1 | 1.25 | 0.67 | 1.36 | 0.08 | 1.04 | 0.26 | 0.52 | 2.45 | 3.94 | 1.25
4 | Cc1cccc2c1NC(=O)/C2=N\Nc1ccc(S(N)(=O)=O)cc1 | 2.44 | 1.54 | 2.59 | 0.55 | 5.16 | 0.49 | -1.37 | 4.66 | 3.34 | -3
5 | Nc1ncc(-c2cccc(S(N)(=O)=O)c2)c2scc(-c3ccc(F)c(Cl)c3)c12 | 1.01 | 3.02 | 3.59 | -0.67 | 2.74 | -0.08 | 0.9 | 4.76 | 6.59 | -0.92
6 | COc1ccc(-c2cc(-c3c[nH]nc3-c3ccccn3)ccn2)cc1 | 2.34 | 2.05 | 3.35 | 0.46 | 2.09 | 1.41 | 3.92 | 4.04 | 5.03 | 1.23
7 | NS(=O)(=O)c1ccc(Nc2ncc(-c3ccccc3)o2)cc1 | 4.51 | 1.3 | 3.27 | 0 | 1.96 | -0.16 | 1.54 | 3.2 | 1.9 | 1.28
8 | FC(F)(F)c1cccc(-c2nn3ncccc3c2-c2ccnc(Nc3ccc4c(c3)OCCO4)n2)c1 | 0.71 | 1.01 | 2.39 | 0.53 | 1.32 | 0.07 | -2.34 | 2.1 | 1.3 | 0.03
9 | CCn1cc(-c2ccnc3[nH]ccc23)c(-c2cccc(NC(=O)Nc3ccc(OCc4ccccc4)cc3)c2)n1 | -1.57 | 4.08 | 5.34 | 1.25 | 2.76 | 0.5 | 1.43 | -2.7 | 1.78 | 0.3
10 | CCN1CCC(CC(=O)Nc2n[nH]c3nnc(-c4cccc(F)c4F)cc23)CC1 | 1.89 | 1.6 | 3.23 | 0.66 | 1.58 | 2.14 | 0.03 | 1.63 | 3.3 | 3.44
11 | COc1cccc(-c2c[nH]c3c(N/N=C/c4ccncc4)ncnc23)c1 | 6.08 | 1.57 | 3.93 | 0.02 | 4.24 | 2.33 | 4.29 | 2.72 | 1.53 | 2.27
12 | COc1cc(Nc2nccc(Nc3ccc4c(C)n[nH]c4c3)n2)cc(OC)c1OC | 2.76 | 2.38 | 14 | 1.29 | 10.2 | 1.4 | 1.99 | 3.09 | -1.03 | 3.2
13 | Fc1ccc(-c2nn3ncccc3c2-c2ccnc(Nc3ccc4c(c3)OCCO4)n2)cc1 | 1.87 | 2.22 | 7.13 | 1.5 | 15.3 | 1.43 | 13.3 | 2.26 | 6.09 | -1.6
14 | COc1cc(/C=N/Nc2ncnc3[nH]ncc23)ccc1O | 2.95 | 1.43 | 5.96 | 0.03 | 3.59 | -0.06 | 4.56 | 0.97 | 7.35 | 2.16
15 | Fc1cccc(COc2ccc(Nc3ncnc4sc(-c5ccco5)cc34)cc2Cl)c1 | -0.87 | 0.8 | 1.84 | 1.33 | 1.21 | 0.29 | -3.68 | 5.34 | 4.83 | 1.52
16 | O=C(O[C@H]1CN[C@H](C#Cc2cc3ncnc(Nc4ccc(Cc5ccccc5)cc4)c3s2)C1)N1CCOCC1 | -1.22 | 4.03 | 5.91 | 0.96 | 4.81 | 2.02 | 4.66 | 2.47 | 4.45 | 4.28
17 | Cc1ccc(O)cc1Nc1ccnc2cc(-c3ccccn3)ccc12 | 3.22 | 1.65 | 0.73 | 0.94 | 1.06 | -0.22 | 0.21 | 4.81 | 3.71 | 5.48

Row | SMILES | inhibition [1] [%] | inhibition [2] [%] | inhibition [3] [%] | inhibition [4] [%] | inhibition [5] [%] | inhibition [6] [%] | inhibition [7] [%] | inhibition [8] [%] | inhibition [9] [%] | inhibition [10] [%]
18 | CC(C)(CO)CNC(=O)c1ccc2c(c1)/C(=N/Nc1ccc(S(N)(=O)=O)cc1)C(=O)N2 | 13.1 | 0.87 | 1.58 | -0.39 | 0.27 | -0.69 | 0.02 | 2.86 | -0.08 | 1.72
19 | N#Cc1c(NC(=O)CN2CCOCC2)sc2c1CCCC2 | 2.07 | 2.3 | 1.82 | 2.23 | 5.72 | 0.89 | 2.05 | 5.18 | 3.17 | 3.77
20 | COc1ccc(-c2nn3ncccc3c2-c2ccnc(Nc3ccc4c(c3)OCCO4)n2)cc1 | -0.83 | 0.73 | 2.32 | -1.17 | 0.51 | -1.85 | 3.69 | 1.65 | 2.32 | 0.61
21 | COC(=O)Nc1nc2ccc(S(=O)(=O)c3ccc(NC(=O)Nc4cc(C(F)(F)F)ccc4F)cc3)cc2[nH]1 | 1.73 | 1.93 | 1.3 | 0.42 | -0.51 | 0.31 | 0.32 | 0.95 | 2.18 | 0.47
22 | COc1cc(N2CCN(C(C)C)CC2)ccc1Nc1nc(Nc2ccc(F)cc2C(N)=O)c2cc[nH]c2n1 | -1.21 | 7.85 | 7.44 | 0.54 | 6.72 | 1.83 | 4.58 | 1.05 | 3.09 | 3.65
23 | CCN(CC)S(=O)(=O)c1ccc(OC)c(Nc2ncc(-c3ccccc3)o2)c1 | 1.9 | 0.79 | 1.82 | 0.46 | 1.64 | 1.38 | 1.74 | 3.12 | 0.58 | 0.29
24 | CCn1c(-c2nonc2N)nc2c(C#CC(C)(C)O)nc(OC[C@H](N)c3ccccc3)cc21 | 0.94 | 81.3 | 82.5 | 3.82 | 32.3 | 32.7 | 67.3 | 97.9 | 97.1 | 8.83
25 | CCCN1CCC(c2ccc(Nc3nc(Nc4cc(F)ccc4C(N)=O)c4cc[nH]c4n3)c(OC)c2)CC1 | 0.96 | 2.33 | 3.51 | 0.66 | 16.6 | 0.19 | 4.9 | 2.99 | 9.93 | 3.12
26 | Cc1cccc(Nc2ncc(-c3ccccc3)o2)c1 | 1.5 | 12.6 | 13.8 | 0.24 | 3.41 | 3.52 | 5.79 | 2.87 | 0.87 | 3.99
27 | CNC(=O)c1cncc(/C=C/c2ccccc2Cl)c1 | -0.25 | 1.4 | 3.17 | 0.42 | -0.07 | 2.7 | 5.12 | 1.33 | 2.39 | 3.03
28 | CC(=O)Nc1cccc(C#Cc2cncnc2Nc2ccc(OCc3cccc(F)c3)c(Cl)c2)c1 | 2.17 | 2.17 | 4.12 | 0.9 | 2.2 | 0.65 | 0.21 | 0.22 | -0.44 | 3.94
29 | Nc1nc(-c2ccc(F)cc2)c(-c2ccc3ncccc3n2)s1 | 3.99 | 1.65 | 3.75 | 1.13 | 2.9 | 0.21 | 3.92 | 1.76 | 6.71 | 2.26
30 | c1ccc(-c2nc3n(c2-c2ccc4c(c2)OCO4)CCC3)nc1 | 0.98 | 1.49 | 5.08 | 0.9 | 1.8 | 3.53 | 5.04 | 1.35 | 1.85 | 0
31 | c1ccc(COc2ccc(Nc3ncnc4ccc(-c5ccco5)cc34)cc2)cc1 | 0.07 | 1.25 | 1.55 | -0.04 | 0.05 | -0.86 | -0.3 | 0.37 | 0.45 | 0.73
32 | CC(=O)NCc1cccc(C#Cc2cncnc2Nc2ccc(OCc3cccc(F)c3)c(Cl)c2)c1 | 0.04 | 0.53 | 0.58 | 0.2 | 1.17 | -0.24 | 3.27 | 1.39 | 3.4 | -0.73
33 | Nc1nc(-c2cccc(Cl)c2)c(-c2ccc3ncccc3n2)s1 | 0.49 | 2.34 | 4.12 | 1.05 | 1.4 | 2.33 | 4.87 | 5.47 | 7.42 | 1.18
34 | COc1ccc(-c2cc3c(N)ncnc3o2)cc1 | -0.95 | -0.06 | 0.18 | -0.88 | 3 | -0.74 | -2.12 | -4.39 | -1.49 | 0.2
